# Measured values: PubChem BioAssay (NCI)
# About 83,000 compounds went through this panel and 20% of them were active in at least one assay; those are over-represented in the sample as a whole.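 The test compound was applied at a single concentration to cells in 96-well plates for 48 hours, and percent growth was recorded.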 Activity calls are given as the source filed them. How the source made its calls: active means growth percent below 10; inactive means the rest.
# Tested on: OVCAR-5 ovarian
# Assay: NCI-60 one-dose screen, 48 h (100 = growth as untreated, 0 = no growth, -100 = all killed)
# Conditions: 10 µM unless noted
row,SMILES,growth
1,CN1CCN(CCCN2c3ccccc3Sc3ccc(Cl)cc32)CC1,94.4% (inactive)
2,O=C(c1cccc(Br)c1)N1CCN(c2ccnc3cc(Cl)ccc23)CC1,90% (inactive)
3,N#CSc1c[nH]c2ccc(/C=C/C(=O)/C=C(/C=C/c3ccc4[nH]cc(SC#N)c4c3)OB(F)F)cc12,17% (inactive)
4,COc1cc(Nc2nc3ccccc3cc2C(=O)Nc2ccc(F)c(F)c2)cc(OC)c1OC,63.9% (inactive)
5,CCOC(=O)CC1CSC(c2cccc(Cl)c2)=N1 (centres undefined),113% (inactive)
6,CC/C=C\C/C=C\C[C@H](O)C/C=C1/C(=O)C=C[C@@H]1C/C=C\CCCC(=O)OC,11% (inactive)
7,CCCCCCNC(=O)Oc1ccc(/C(=C(/CC)Cc2ccccc2)c2ccc(OCCCN(C)C)cc2)cc1,90.5% (inactive)
8,NC(N)=NC(N)=NCCCc1ccco1,114% (inactive)
9,O=C(N=Nc1c(O)[nH]c2ccccc12)Nc1ccccc1Cl,93.6% (inactive)
10,O=C(N/N=C/c1ccc(O)cc1O)c1cccc(Nc2ccnc(C(F)(F)F)c2)c1,47.8% (inactive)
11,O=C(Nc1ccc2ccccc2c1)c1cc2ccccc2cc1O,98.8% (inactive)
12,Cc1ccc(-c2nc3nc(-c4ccccc4)nc(N4CCN(S(=O)(=O)c5ccccc5)CC4)c3o2)cc1,99% (inactive)
13,Cn1cc(C2=C(c3cccc4ccccc34)C(=O)NC2=O)c2cc(Br)ccc21,126% (inactive)
14,CC[C@@H]1NC(=O)[C@H]([C@H](O)[C@H](C)C/C=C/c2ccc(CN3C(=O)C(C)=C(C)C3=O)cc2)N(C)C(=O)[C@H](C(C)C)N(C)C(=O)[C@H](CC(C)C)N(C)C(=O)[C@H](CC(C)C)N(C)C(=O)[C@@H](C)NC(=O)[C@H](C)NC(=O)[C@H](CC(C)C)N(C)C(=O)[C@H](C(C)C)NC(=O)[C@H](CC(C)C)N(C)C(=O)CN(C)C1=O,75.9% (inactive)
